From the supplement of paper PMC6555819

Legend:
Test in all cases: PBM binding z-score (relative to random genomic background probes); higher = stronger binding; sequences stand for … in GC…GCGATTGACAGCGTAGAATGAAGG
[1] = test system: FXR:RXRa (NR concentration 270 nM, RXRa partner concentration 90 nM)
Summary of the method: (§1)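 On custom Agilent 4×180K arrays, double-stranded probes with 34-nt variable regions carried direct-repeat seeds, single-nucleotide variants, half-site ablations or random human genomic background. Ligand-free nuclear receptor dimers were applied for 1 h, and binding was read with antibodies against each partner (one per run). Binding z-scores come from regression-normalized fluorescence, with the random background probes as reference.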

[2] = test system: LXRa:RXRa (NR concentration 270 nM, RXRa partner concentration 90 nM)
Summary of the method: as §1

[3] = test system: LXRa homodimer (NR concentration 270 nM)
Summary of the method: as §1

[4] = test system: LXRb:RXRa (NR concentration 270 nM, RXRa partner concentration 90 nM)
Summary of the method: as §1

[5] = test system: LXRb homodimer (NR concentration 270 nM)
Summary of the method: as §1

[6] = test system: PPARa:RXRa (NR concentration 270 nM, RXRa partner concentration 90 nM)
Summary of the method: as §1

[7] = test system: PPARg:RXRa (NR concentration 180 nM, RXRa partner concentration 90 nM)
Summary of the method: as §1

[8] = test system: PPARg:RXRa 270nM:90nM, anti-RXR (NR concentration 270 nM, RXRa partner concentration 90 nM)
Summary of the method: as §1

[9] = test system: PPARg:RXRa 30nM:10nM, anti-RXR (NR concentration 30 nM, RXRa partner concentration 10 nM)
Summary of the method: as §1

[10] = test system: PPARg:RXRa 90nM:30nM, anti-RXR (NR concentration 90 nM, RXRa partner concentration 30 nM)
Summary of the method: as §1

Sequence	PBM binding z-score [1]	PBM binding z-score [2]	PBM binding z-score [3]	PBM binding z-score [4]	PBM binding z-score [5]	PBM binding z-score [6]	PBM binding z-score [7]	PBM binding z-score [8]	PBM binding z-score [9]	PBM binding z-score [10]
CGAAGTAGGTCAAAGGACAGTGAAAGGCGACGTA	4.62	3.33	0.269	2.23	-0.098	5.66	10.5	8.99	8.23	9.73
ATCTCTAGGTAAAGTTCATTGAAAGATCGATAGA	2.67	3.78	4.69	2.63	1.81	3.5	4.69	5.51	3.5	5.54
ATATGTAGGTTAGGGTCATTCGGAAAGTAGGGAA	5.03	4.43	1.22	4.4	1.67	5.83	7.56	6.42	4.48	6.36
CAAACTAGGTCACGAAAGGTCAAAGCCGAATGAC	7.72	8.31	8.03	7.21	2.38	6.89	10.6	8.43	7.38	8.99
CGAACTAGGTCACCAGAACAGTGAAGAGGTTGGA	3.61	2.14	-0.204	1.65	-0.116	5.2	8.46	6.91	5.08	6.61
CCTCGGAGGTCAGAAGGTCAGAGCTGTCCGCTTT	5.84	4.89	1.19	3.83	0.259	4.92	3.38	5.24	1.27	3.92
TCTAGGAGGACACGAAGGTCAGAGCTTTCCAGAG	1.27	0.762	0.19	0.856	-0.833	2.05	0.882	2.09	2.49	2.5
ATTTGTAGGTTATCGGGTCATTCAGTTTGCGCAT	3.62	4.05	3.03	3.67	2.31	4.47	6.03	5.66	2.93	5.14
CGTCAACGTTCAACTAAGGTAACGTAAAGCACGC	0.828	0.246	0.102	0.277	0.346	0.566	0.682	0.178	-0.166	-0.0957
ATATGGAGGTTAAGGGTCATTCAGGTTGGTTCGC	6.25	5.67	3.97	5.2	1.77	6	9.22	8.75	7.43	10.3
CGAACTCGGTCACCAGGACAGTGAAGAGGTTGGA	0.841	0.683	0.119	-0.176	-1.17	1.76	1.91	1.64	-0.104	0.606
CGAACTAGGTCACCAGGACAGTGACGAGGTTGGA	4.27	2.44	-0.221	1.53	-0.75	5.17	8.62	6.98	4.41	6.34
ACTAGTTGGTCAGCTGAGGTCACACACAATTCGG	4.25	3.46	1.96	3.8	0.66	3.89	1.97	2.31	0.854	1.58
CGAACTTGGTCACCAGGACAGTGAAGAGGTTGGA	0.102	-0.231	-0.0617	-0.452	-0.791	0.239	0.758	0.47	-0.456	-0.143
CGAACTAGGTCACCACGACAGTGAAGAGGTTGGA	4.13	2.41	0.318	1.87	-0.171	5.18	8.44	7.14	4.87	6.86
ATCGTAAGGTCGTGAGGTGAGTATACAGAAAGGC	3.26	2.69	-0.00472	2.14	0.775	3.87	1.99	2.39	0.777	1.55
CCTACTGGGCCATGAAAGGTCATTGATTCAGTGA	3.25	4.74	4.74	3.86	0.00492	4.16	2.9	4.17	1.44	3.24
CGAACTAGGTCACCGGGACAGTGAAGAGGTTGGA	4.89	2.78	-0.0882	1.89	-0.502	5.58	9.04	7.34	5.02	7.12
GCTGCTAGGTCAACTGATGGTCAGCTAAAGCTCG	4.31	3.05	0.34	2.04	-0.115	3.63	2.88	3.35	0.939	2.08
ATATGTAGGTTAAGGTCATTCAGAAAGTAGGGAA	5.54	5.3	3.85	4.59	1.75	5.54	8.49	6.99	5.28	7.39
CGTCCGAGGTCAATGCTAGGTCAGTGAAAGCATT	7.31	5.94	2.78	5.22	1.08	5.78	5.25	5.35	1.89	4.18
ATATGTCGGTTAGGGTCATTCAGAAAGTAGGGAA	4.73	3.97	1.11	4.09	2.21	4.78	3.57	3.71	1.57	3.07
CGAACTAGGACAAAGGACAGTGAAAGGCGACGTA	-0.156	-0.553	-0.411	-0.765	-0.967	2.45	5.34	5.78	3.93	5.64
CTCCAAAGGTCGGTTGAGGTGAGTATACGGATAA	2.49	1.93	-0.152	1.71	-0.00126	2.95	1.01	1.64	0.12	0.875

Sequence	PBM binding z-score [1]	PBM binding z-score [2]	PBM binding z-score [3]	PBM binding z-score [4]	PBM binding z-score [5]	PBM binding z-score [6]	PBM binding z-score [7]	PBM binding z-score [8]	PBM binding z-score [9]	PBM binding z-score [10]
ATATGTGGGTTATCGGGTCATTCAGTTTGCGCAT	3.03	2.75	1.74	3.53	1.8	4.86	6.89	5.78	3.08	5.43
GATACAAGGTCAGCTAGAGGCCAGAGTATGGAAA	5.51	3.77	0.325	2.78	-0.103	4.53	3.95	3.5	1.23	2.18
CGAACTAGGTCGAAGGACAGTGAAAGGCGACGTA	-0.0707	-0.21	-0.395	-0.3	-1.11	2.52	5.13	5.69	2.98	5.61
CGTGCAAGGTCAGAGAGGTCAGTGAATGCCGAGT	6.42	5.22	3.35	4.61	0.199	5.16	3.9	4.62	1.19	3.09
CGAACTAGGTCACCAAGACAGTGAAGAGGTTGGA	3.75	1.93	-0.0683	1.32	-0.272	5.11	8.16	6.46	4.53	6.57
ATATGTAGCTTAAGGGTCATTCAGGTTGGTTCGC	3.83	3.86	1.83	3.79	0.863	4.2	3.93	5.35	3.44	5.39
GATACAGGGGCAAGGCCAGAGTACGCGTATTGAT	-0.0183	-0.167	-0.13	0.382	-0.692	0.546	0.875	0.31	0.0579	0.23
ATCAAAAGGTCGAAGGTGAGTATACCCACCCGAA	5.02	4	0.531	2.87	0.821	5.02	5.28	5.42	3.17	4.75
AGTCCAAGTTCACTAGGTAACGTAAGATTCAGCT	1.35	1.68	0.49	0.985	0.056	2.69	2.6	2.95	0.796	1.91
TCTGCTTGGTCAACGATGGTCAGCTAATCTGCTA	-0.224	-0.219	-0.946	-0.549	-0.202	0.184	-0.488	0.665	1.65	0.96
GCTGCTAGGTAAGGTTGGTCAGCTAACGGGTACG	-0.225	-0.495	-0.455	-0.746	-0.795	-0.411	-0.199	-0.51	-0.761	-0.734
CGAACTAGCTCACCAGGACAGTGAAGAGGTTGGA	-0.472	-0.64	-0.125	-0.561	-0.585	-0.517	0.165	-0.517	-0.602	-0.751
CCTACTGGGCCAAAGGCCATTGATTCCAATGCTC	-0.204	-0.344	-0.23	-0.115	-0.699	3.51	7.53	7.54	6.63	7.44
CGTCCAAGGTCAATGCAAGGTCAGTGAAAGCATT	7.23	5.69	4.1	5.16	1.06	5.79	4.73	5.14	2.05	3.82
CGTCCAAGGTCAATGCGAGGTCAGTGAAAGCATT	7.21	6.04	4.28	5.1	1.25	5.46	4.59	4.98	1.48	3.65
ATATGTAGGTTAGGGTCATTCATAAAGTAGGGAA	5.45	4.03	1.6	4.64	1.55	5.93	8.24	6.58	4.58	6.47
ATCGAAAGGTCGAAGGTGACTATACCCACCCGAA	4.54	3.72	0.344	3.07	0.925	4.92	5.16	5	2.71	4.38
CTCGAAAGGTCGGTTGAGGTGACTATACGGATAA	3.63	1.84	-0.14	1.58	0.0463	2.63	0.621	1.11	0.252	0.639
ATATGTAGGTTAGGGGCATTCAGAAAGTAGGGAA	1.64	1.47	0.824	3.01	2.52	3.8	5.77	5.21	2.78	4.77
CGAACTAGGTCAGAACAGGACAGTTAAGGATGAT	1.32	0.929	-0.00999	0.73	-0.36	3.07	5.13	4.49	2.04	3.46
CGAACTAGGTCACGAGGACAGTGAAGAGGTTGGA	4.56	2.89	0.291	1.98	-0.399	5.33	8.72	7.24	5.15	6.84
AGTCAGAGTTCATCTAGGTAACGTAAGATATGCT	6.74	5.36	4.78	3.63	1.48	4.64	4.23	4.21	1.67	3.42
AACGAAAGGTCGACGAGGTGAGTATACACCGTTT	4.99	3.68	0.231	2.9	0.0317	4.82	3.19	3.42	1.02	2.48
ATATGTAGGTTAGGGCCATTCAGAAAGTAGGGAA	0.671	0.708	0.2	0.722	0.503	2.71	3.6	3.2	1.06	2.58
